Source: PubChem (several laboratories)
The sample as a whole holds a higher share of hits than the screen did.
PDI inh – PDI (human) enzyme inhibition; inhibition, % at 10 µM; 350,000 tested, 0.052% active; P07237; PDI insulin aggregation turbidity, A650, 90 min; AID 588391;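 active = mean inhibition across replicates of 30% or more, whatever share of single replicates reach that level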
CendR NRP1 mod – modulators of CendR peptide binding to human neuropilin-1; FAM-RPARPAR peptide binding to NRP-1, fluorescence polarization; inhibition, % at 25 µM; 360,000 tested, 0.85% active; AID 602438;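 active = inhibition or corrected inhibition above about 18%, plus a signal ratio from 0.5 to 1.5, limit read from the data, passing the limit was not always enough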
ALR inh – blocks human ALR sulfhydryl oxidase activity. 290,000 tested, 3.8% active. AID 485317. inhibition, % (test concentration not listed). purified ALR, DTT oxidation, H2O2 HRP-luminol luminescence;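 active = mean replicate inhibition above about 79%, with every replicate also reaching it, limit read from the data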
Target sequence (P55789 whole entry, looked up): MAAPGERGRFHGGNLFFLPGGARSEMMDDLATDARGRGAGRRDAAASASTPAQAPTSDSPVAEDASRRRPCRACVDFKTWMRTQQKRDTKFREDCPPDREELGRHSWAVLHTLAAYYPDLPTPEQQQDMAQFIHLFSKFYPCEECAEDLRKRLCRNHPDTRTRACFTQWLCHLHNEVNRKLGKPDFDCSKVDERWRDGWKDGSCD
ARNT-TACC3 inh – ARNT/TACC3 interaction disruption; AID 623870; Q9Y6A5; inhibition, % at 9.99 µM; AlphaScreen His-ARNT PAS-B/GST-TACC3 binding, luminescence; TACC3 fragment carries E629A point mutation; 390,000 tested, 0.66% active;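 active = mean inhibition of replicates at least 50% and at least half of replicates each reaching 50%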;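 note: 0% = complete ARNT plus TACC3 wells and 100% = ARNT alone without TACC3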
PglD inh – PglD (C. jejuni) enzyme inhibition. 360,000 tested, 0.098% active. inhibition, % at 12.5 µM. purified PglD enzyme, DTNB colorimetric CoA detection. AID 602405; in the data active = inhibition above about 16%, passing the limit was not always enough
ERp5 inh – inhibitors of human ERp5. AID 651711. inhibition, % at 9.99 µM. 350,000 tested, 0.05% active. ERp5 insulin aggregation, absorbance 650 nm, 90 min;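 active = mean replicate inhibition above about 25%, with every replicate also reaching it, limit read from the data, passing the limit was not always enough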
Target sequence (Q15084 whole entry, looked up): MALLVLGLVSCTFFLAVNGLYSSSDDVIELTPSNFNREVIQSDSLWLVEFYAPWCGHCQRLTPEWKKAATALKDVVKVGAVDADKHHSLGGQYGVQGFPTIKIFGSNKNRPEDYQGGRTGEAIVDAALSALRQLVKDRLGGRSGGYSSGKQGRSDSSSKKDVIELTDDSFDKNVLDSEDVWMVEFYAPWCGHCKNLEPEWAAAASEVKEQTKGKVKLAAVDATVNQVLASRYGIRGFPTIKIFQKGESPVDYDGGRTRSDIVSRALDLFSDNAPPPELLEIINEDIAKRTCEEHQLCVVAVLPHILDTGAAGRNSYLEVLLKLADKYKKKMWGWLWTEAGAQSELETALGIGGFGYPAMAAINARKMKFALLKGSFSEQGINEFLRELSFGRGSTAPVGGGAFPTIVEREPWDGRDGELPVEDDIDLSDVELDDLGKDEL
* hit, by the source's call; / = not tested or not shown; + = active, no number.

SMILES	PDI inh	CendR NRP1 mod	ALR inh	ARNT-TACC3 inh	PglD inh	ERp5 inh
O=C(N/N=C/c1ccccn1)c1ccc(Br)o1	-8.3	-6.2	-5.1	69.4*	-1.1	/
Cc1nn(-c2ccccc2)c(C)c1-c1cc(C(=O)N/N=C/c2ccc(O)cc2)[nH]n1	2.7	-1.8	96.8*	/	/	-4.2
Cc1cc(C)nc(SCC(=O)c2ccc(F)cc2)n1	-2.9	4.8	19.7	-3.9	-5.6	2.8
COc1ccc(C(=O)Nc2ccc3nc(C)c(C)nc3c2)cc1	14.8	11.5	-13.5	21.0	2.6	1.0
Oc1ccc(Br)cc1-c1nc2cnccn2c1NC1CCCC1	3.4	-27.9	94.4*	-3.0	-0.1	/
N#Cc1cccc(-c2ccc3c(c2)[C@@H]2[C@@H](CCN2Cc2ccncc2)[C@@H](CO)N3)c1	/	/	/	24.6*	0.1	0.4
O=C(Nc1cccc2[nH]ncc12)NS(=O)(=O)c1ccccc1	-2.1	-2.2	96.9*	12.4	-3.6	-0.1
Cc1ccn2c(Nc3ccccc3C)c(-c3cccnc3)nc2c1	0.1	-1.5	96.9*	-2.9	/	2.3
C[C@H](CO)N1C[C@H](C)[C@@H](CN(C)S(=O)(=O)c2ccccc2)Oc2ncc(C#CC3CCCCC3)cc2C1=O	/	/	/	10.3	-0.7	-10.8
COc1ccc(-c2csc(N(CCCN(C)C)C(=O)c3ccc(F)cc3)n2)cc1	-1.0	3.6	86.6*	7.9	3.2	4.8
Nc1ccn(CC(=O)NCc2ccc3[nH]ccc3c2)c(=O)n1	6.8	32.1*	4.6	1.7	0.9	-1.4
COc1ccc(-c2cc(-c3ccc(O)cc3)nc(N)c2C#N)cc1	-28.3	-2.8	54.7	-6.2	5.3	-1.2
Nc1ccc(N2CCN(c3ccc(F)cc3)CC2)cc1	-11.7	6.8	99.0*	/	/	0.6
COc1cc(/C=C2/C(=N)N3C(c4ccccc4)=CSC3=NC2=O)ccc1OCC(=O)O	-2.3	-63.8	99.1*	1.4	/	-3.6
O=C1O[C@@H](c2ccc(O)cc2)Cc2cccc(O)c21	-17.6	29.7*	58.1	-1.8	-3.0	-2.7
COc1ccc(C(=O)Nc2ccc(/C(C)=N/NC(=O)c3ccncc3)cc2)cc1	5.9	-25.9	-2.9	-2.2	-0.3	6.7
O=C(c1cccc(NS(=O)(=O)c2cccc(F)c2)c1)N1CCCC1	-1.0	26.6*	/	-18.5	1.6	0.0
Cc1noc(C)c1S(=O)(=O)NCCCN1CCN(Cc2ccccc2)CC1	/	/	10.4	/	/	/
CS(=O)(=O)N(CC(=O)Nc1ccccc1F)C1CCCCC1	-2.7	22.9*	/	-5.2	-1.3	-2.9
CCOc1ccc(S(=O)(=O)NC(Cc2cnc[nH]2)C(=O)O)cc1 (stereo unspecified)	0.9	12.6	-3.6	15.8	/	5.0
C[C@@H]1CN([C@H](C)CO)C(=O)Cc2cc(N(C)C)ccc2O[C@@H]1CN(C)S(=O)(=O)c1ccccc1	/	/	/	5.3	-4.4	-4.8
COc1ccc(NC(=O)CC2C(=O)N(c3ccc(Cl)cc3)C(=S)N2CCc2ccncc2)cc1 (stereo unspecified)	-2.2	-5.5	-6.0	-6.0	-3.3	2.6
O=c1[nH]c(CCl)nc2cc(-c3ccc(F)cc3)sc12	43.0*	-19.7	-14.6	-7.4	5.0	2.1
O=C(CSc1nnc(CNC(=O)c2ccc(F)cc2)o1)NCc1ccccc1	-4.4	8.1	0.7	-2.1	0.4	3.1
CC1CCCCN1CC(=O)Nc1ccc(N2CCCCCC2)cc1 (stereo unspecified)	-4.7	6.9	99.0*	24.0	/	4.7
SMILES	PDI inh	CendR NRP1 mod	ALR inh	ARNT-TACC3 inh	PglD inh	ERp5 inh
COc1ccc(-c2nnc3c4ccccc4c(C)nn23)cc1S(=O)(=O)N1CCN(CCO)CC1	-1.1	7.7	-4.1	+	-6.0	/
Cc1cccc(-n2c(C)cc(/C=C3/C(=N)N4C(c5ccccc5)=CSC4=NC3=O)c2C)c1	-1.1	9.6	-3.3	15.3	/	-0.1
CCOC(=O)c1c(CN2CCN(c3ccccc3)CC2)oc2ccc(O)cc12	0.9	-4.1	71.1	12.6	5.3	-0.9
CC1=NN(C(N)=S)C(=O)C1N=Nc1cccc(Cl)c1 (stereo unspecified)	-4.2	-0.3	90.2*	1.7	9.0	0.4
CC(C)NC(=O)Nc1ccc2c(c1)C(=O)N([C@@H](C)CO)C[C@@H](C)[C@@H](CN(C)C(=O)c1ccccc1)OCCCC[C@@H](C)O2	/	/	/	-9.3	2.4	-1.0
O=C(NCC[C@@H]1CC[C@@H](NS(=O)(=O)Cc2ccccc2)[C@H](CO)O1)C1CCOCC1	/	/	/	5.8	0.9	2.0
CC(=NNC(=O)c1ccncc1)c1ccc2ccccc2c1O	-3.2	144.2	/	2.4	/	-1.4
O=S(=O)(c1ccccc1)N1CCN(c2ncccn2)CC1	-0.3	-5.3	5.9	-16.4	0.8	-5.7
CCCCOc1ccc(NC(=O)CSc2cccc3cccnc23)cc1	-0.2	0.7	-17.9	12.8	/	3.5
O=C(O)c1ccc2nc(-c3ccccc3)sc2c1	0.7	-3.4	/	-3.3	-1.5	/
CCOC(=O)C1=C(O)/C(=C/c2cccc(OC)c2O)N=C1C	-5.9	2.9	78.2*	2.5	/	1.5
Clc1ccc(C(c2ccccc2)N2CCNCC2)cc1 (stereo unspecified)	-0.9	-9.0	-3.3	-2.3	-1.6	/
COc1ccc(CN(C)C[C@H]2Oc3c(NC(=O)NC4CCCCC4)cccc3C(=O)N([C@H](C)CO)C[C@H]2C)cc1	/	/	/	4.1	0.1	4.3
CCOc1ccc(NC(=O)CSc2nnc(Cc3csc(C)n3)o2)cc1	-3.3	5.1	-3.3	-6.6	4.2	3.9
C[C@H](CO)N1C[C@H](C)[C@H](CN(C)C(=O)C2CC2)Oc2ncc(C#Cc3ccccc3F)cc2C1=O	/	/	/	-5.5	2.6	-4.7
Cc1ccc(S(=O)(=O)Nc2ccc(N3CCOCC3)cc2)cc1	-0.2	-0.4	-1.0	5.4	-2.0	/
COc1ccccc1CNC(=O)CS(=O)Cc1nc(-c2ccc(OC)c(OC)c2)oc1C (stereo unspecified)	-6.7	11.8	98.5*	1.4	-5.9	2.0
O=C(CCl)Nc1ccc(N2CCCCCC2)cc1	18.9	42.6*	98.8*	20.9	-3.2	-1.2
COc1ccc2c(/C=N/NS(=O)(=O)c3ccc(C)cc3)c[nH]c2c1	-1.7	-13.0	89.3*	1.4	-3.5	5.2
CCOc1c(O)ccc(C2NC(=O)N(C)C(C)=C2C(=O)OC)c1[N+](=O)[O-] (stereo unspecified)	8.2	19.6	88.7*	4.4	/	-0.9
Cc1ccc(-c2csc(CC(N)=O)n2)cc1	6.1	4.2	91.1*	-5.7	-2.9	3.5
